# An excerpt weighted towards active compounds, which were near 3.9% of everything screened.
# HSF-1 act: HSF-1 activators, primary screen, NIH3T3-HGL cells, MG132 stress, luminescence, single point. NIH3T3-HGL HSF-1 luciferase reporter, 8 h; 100% = twice DMSO control signal. 300,000 compounds, 1.7% hits. activation, % at 9 µM;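 active means mean replicate activation of at least 50% with a set share of replicates each reaching 50%; inconclusive means only one of those two conditions met; inactive means mean below 50% and too few replicates reaching it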;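 further: 0% = median of the neutral control wells and 100% = twice that signal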
# HSF1 inhib: HSF1 inhibitors in luciferase reporter cells, primary screen, cell-based, NIH3T3, luminescence | activity change, negative = inhibition, % at 7.5 µM (by protocol) | 300,000 compounds, 0.77% hits | NIH3T3-HGL HSE-luciferase, MG132-induced, luminescence 8 h; hits give low values | AID 2098, 2009;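 active means more than half of replicate wells show activity change below -50%, luminescence cut by over half; inconclusive means some wells, but at most half, below -50%; inactive means no replicate well below -50%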;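 further: luciferase reports HSF-1 transcriptional activity via heat shock element; 0% = median of DMSO wells and -100% = zero luminescence signal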
# Wnt bcat act: Wnt/beta-catenin pathway activators, primary screen, cell-based, plate reader, single point; Wnt/beta-catenin reporter cell assay, activator; activation, % at 9.35 µM; 300,000 compounds, 1.2% hits; in the data active means activation above about 30%, passing the limit was not always enough; inconclusive means no clear call, values can overlap the other calls;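 further: 0% = neutral control wells and 100% = positive control wells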
# esBAF inh: Bmi1 luciferase reporter increase in mESCs, primary screen, esBAF inhibitor project, mouse ES cells, Bmi1 luciferase knock-in, single point. 24 h; 100% = twice the neutral-well signal. reporter increase, % at 12.5 µM. 350,000 compounds, 2% hits. AID 602393, 2012; in the data active means activation above about 40%; inconclusive means no clear call, values can overlap the other calls;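 further: 0% = median of the plate's neutral control wells and 100% = double that signal; a rise in the Bmi1 reporter signal indicates esBAF inhibition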
# MITF act: activators of MITF-driven TRPM1 promoter reporter, primary screen, cell-based, SK-MEL-5, luciferase, single point; 300,000 compounds, 0.75% hits; activation, % at 12.5 µM; SK-MEL-5 TRPM1-promoter luciferase, 24 h; % of positive control, neutral wells = 0;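 active means mean activation of at least 80% with every replicate also reaching 80%; inconclusive means mean reaches 80% but some replicate falls short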;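 further: 0% = neutral control wells and 100% = parthenolide positive control wells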
# Numbers without * were called inactive; ? = inconclusive; · = not tested or not shown.
SMILES,HSF-1 act,HSF1 inhib,Wnt bcat act,esBAF inh,MITF act
CCCc1nc(SCC(=O)Nc2cc(Cl)ccc2OC)c2c(=O)n(C)c(=O)n(C)c2n1,-70,-63*,·,·,·
Cn1c(NC(=S)Nc2ccccc2)nc2ccccc21,77*,40,41*,·,5
Cc1ccnc(NC(=O)CCC2CCCCC2)c1,40,10,9,49*,·
COc1cccc(NC(=S)N(CCCN2CCN(C)CC2)Cc2ccco2)c1,61*,21,-1,3,8
CC(C)C(=O)Nc1nnc(NC(=S)Nc2ccccc2)s1,16,3,8,76*,37
COCC(=O)Nc1ccc2c(c1)[C@@H]1C[C@@H](CC(=O)N3CCCCC3)O[C@H](CO)[C@@H]1O2,·,·,·,1,·
COc1cccc(CNc2ncc(Br)cc2Br)c1O,138*,107,·,·,73
CCCOC1CCCN(C(=O)c2ccc3oc(C(C)C)nc3c2)C1 (configuration not stated),25,21,-1,44*,19
O=C(C[C@@H]1CC[C@@H]2[C@H](COC[C@H](O)CN2C(=O)c2ccccc2F)O1)NCc1ccccc1,·,·,·,4,·
Cc1ccc(S(=O)(=O)N(C)C[C@@H]2Oc3c(cccc3N(C)C)C(=O)N([C@H](C)CO)C[C@H]2C)cc1,·,·,·,-2,·
Cc1cc(CNC(=O)c2ccc3nc(Cc4ccccc4F)oc3c2)nn1C,46,32,27,69*,94*
Cc1ccc(NC2OC(C(O)CO)C(O)C2O)cc1[N+](=O)[O-] (configuration not stated),-2,-2,·,7,11
Cc1ccc(NCC(=O)c2ccc(C)cc2)cc1,20,10,15,-37,84*
C[C@H]1CCCCO[C@@H](CN(C)C(=O)c2ccccc2)[C@@H](C)CN([C@@H](C)CO)C(=O)c2cc(NS(=O)(=O)c3cn(C)cn3)ccc2O1,·,·,·,-3,·
CC(C)(C)n1ncc2c(=O)n(CC(=O)Nc3ccccc3)cnc21,2,-5,·,15,11
C[C@@H]1CCCCO[C@@H](CN(C)C(=O)CCCN(C)C)[C@@H](C)CN([C@H](C)CO)C(=O)c2cc(NC(=O)c3ccncc3)ccc2O1,·,·,·,5,·
COCC(=O)Nc1ccc2c(c1)[C@@H]1C[C@@H](CC(=O)NCc3ccc(-c4ccccc4)cc3)O[C@@H](CO)[C@@H]1O2,·,·,·,-6,·
CC(C)(C)c1nc(SCC(=O)Nc2ccc3c(c2)OCCO3)c2ccccc2n1,-6,2,-2,4,-5
COc1ccc(N2CCN(C(c3cccs3)C(C)NS(=O)(=O)c3ccccc3)CC2)cc1 (configuration not stated),82*,41,·,-5,15
CCC(O)(CC)C(=O)N(Nc1ccc(C)cc1)c1ccc(C)cc1,22,16,-3,2,·
O=C(Cc1ccccc1)Nc1cc2c(cc1Cl)OCCCO2,18,13,14,64*,94*
O=C(NC1=NCCS1)c1ccc(-c2ccc(Cl)cc2)o1,16,20,·,·,71
N#Cc1cccc(NC(=O)COC(=O)Cn2nc(-c3ccccc3)oc2=O)c1,·,·,38*,-3,11
CCCN(C)C[C@@H]1Oc2cc(C#CCC3CCCC3)ccc2S(=O)(=O)N([C@@H](C)CO)C[C@@H]1C,·,·,·,0,·
O=C(C#Cc1ccccc1)c1cccc([N+](=O)[O-])c1,101*,61,-1,5,-100
SMILES,HSF-1 act,HSF1 inhib,Wnt bcat act,esBAF inh,MITF act
Cc1ccc(CN(C(=O)c2cc3ccccc3oc2=O)C2CCS(=O)(=O)C2)cc1 (configuration not stated),13,9,·,36,43
C/C(=N\NC(=O)c1ccco1)c1ccc(NC(=O)c2ccccc2)cc1,94*,47,3,·,70
CCCCN(C(=O)c1cccc(S(=O)(=O)N2CCCCC2)c1)C1CCS(=O)(=O)C1 (configuration not stated),2,-3,-1,0,9
Cc1cc(NC(=O)c2cccc(Br)c2)n[nH]1,7,7,25,47*,56
Cc1nc2ccccc2cc1OCc1ccccc1,11,14,16,-3,·
Brc1ccc2nc(-c3cccs3)c(NCC3CCCO3)n2c1 (configuration not stated),32,18,3,60*,11
Cc1nnc(Sc2cc(NCCO)c([N+](=O)[O-])c3nonc23)s1,153*,117,-6,·,-65
COc1cccc(CNC(C)(C)CO)c1OCc1ccc(Cl)cc1,-8,-11,0,·,8
COc1ccc(NC(=O)c2cc(C)n(Cc3cccs3)c2C)cc1,68*,40,68*,·,·
O=[N+]([O-])c1nn(-c2ccc(Cl)cc2)n(O)c1=NCc1ccccc1,14,11,40*,23,11
C[C@@H]1CN([C@@H](C)CO)C(=O)c2cc(-c3ccncc3)cnc2O[C@H]1CN(C)C(=O)C1CCCCC1,·,·,·,-2,·
Cc1ccc(SCCOCCN2CCOCC2)cc1,-3,-4,0,-4,19
CN(CC(=O)Nc1cccc(F)c1)C(=O)CCCNC(=O)c1ccc(Cl)cc1,16,21,20,54*,57
COCCNC(=O)c1noc2c1CCc1cc(OC)ccc1-2,77*,47,·,36,77
O=C(O)c1ccc(-c2nc3ccccc3s2)o1,15,8,28,12,-13
COc1ccc(C(=O)Nc2ccc3c(c2)C(=O)N(C)C[C@H](OC)[C@H](C)CN[C@H](C)CO3)cc1,·,·,·,2,·
CCOCCCNC(=O)c1cc(C)nn1-c1ccccc1,-78,-72*,-4,0,·
Cc1cccc(NC(=O)CNC(=O)COc2ccc(-c3ccc(C#N)cc3)cc2)c1C,2,-6,-7,·,8
C[C@H](CO)N1C[C@H](C)[C@@H](CN(C)Cc2ccc(C(=O)O)cc2)Oc2ccc(N(C)C)cc2C1=O,·,·,·,0,·
CC(OC(=O)c1ccc(-n2cnnn2)cc1)C(=O)Nc1ccccc1F (configuration not stated),·,·,51*,2,5
COc1cccc(COC(=O)c2ccc3c(c2)NC(=O)C(C)S3)c1OC (configuration not stated),-82,-77*,-6,-6,-1
C[C@@H]1CN([C@@H](C)CO)C(=O)Cc2cc(NC(=O)Nc3ccc4c(c3)OCO4)ccc2O[C@H]1CN(C)C,·,·,·,3,·
Cc1ccccc1-c1nc2sc3c(c2c(=O)o1)CCC3,10,-1,0,8,65
O=C(CNC(=O)OCc1ccccc1)NC1CCCCCC1,8,-1,-2,5,11
Cc1cccc(C(=O)NC2CCCCCCC2)c1,27,18,15,65*,73
COCc1cccc(-c2csc(C(O)c3ccccc3)n2)c1 (configuration not stated),·,·,8,53*,·
O=C(/C=C\Nc1ccc(Br)cc1)c1cccnc1,16,9,38*,·,37
C[C@@H]1CN([C@H](C)CO)S(=O)(=O)c2ccc(Br)cc2O[C@H]1CN(C)Cc1cncnc1,·,·,·,2,·

# From PubChem
